The source of these data is ChEMBL document CHEMBL4513216, “Probing the Open Global Health Chemical Diversity Library for Multistage-Active Starting Points for Next-Generation Antimalarials” (ACS Infect Dis, 2020).

Structures are written as SMILES. The campaign covered roughly 69,000 compounds. About 8,600 (12%) showed an effect of 50% or more. Only a selection was taken, and strong results are over-represented in it overall.

For this assay, the system named is Plasmodium berghei. The assay is described as follows: Screen against P. berghei liver stage (PbLuc), transformed with Luciferase, at 10uM. It counts as functional, HepG2. To be noted: tested at 10 uM.
Consider `COc1ccc(C2=CCN(C(=O)C3CC(=O)N(C4CC4)C3)CC2)cc1` (centres undefined), for which the INHIBITION stood at 40.3%.

On to `COc1cn(-c2ccccc2)nc1C(=O)NCCN1CCCC(C)C1` (centres undefined), for which the INHIBITION is 22.3%.

On to `COCCn1c2c(ccc1=O)CC(NS(C)(=O)=O)CC2` (centres undefined), for which the INHIBITION came out at 58.6%.

For `Cc1cc(C(=O)N2CCN(C(=O)CCC3CCCCC3)CC2)n(C)n1`, the INHIBITION is 56.5%.

For `Fc1cccnc1OC[C@@]12CCO[C@@H]1CCN(CC1CCOCC1)C2`, the INHIBITION came out at -17.7%.

As for `CCOCC(=O)N1CCC2(CC1)COC(COCc1ccccn1)C2` (centres undefined), the INHIBITION is recorded as -13%.

With `CC(C)c1noc(CN2CCN(C(=O)c3ccc(F)cc3)CC2)n1`, the INHIBITION is given as 16.8%.

In the case of `Cc1cncc(C2CCN(Cc3ccc(S(C)(=O)=O)cc3)CC2)n1`, the INHIBITION was 25.3%.

Take `Cc1c(C(=O)N2CCCN(S(C)(=O)=O)CC2)cnn1C`: the INHIBITION is recorded as -4.96%.

Regarding `O=C(CSCc1ccncc1)NCc1csc(Br)c1`, the INHIBITION is recorded as 43.2%.

On to `O=C(CN(C1=NCCCC1)c1ccccc1)c1ccc2c(c1)OCCO2`, for which the INHIBITION turned out to be 33.3%.

For `CCC(=O)NC(C)c1ccccc1C` (centres undefined), the INHIBITION was 10.06%.

With `CCc1ncc(CN2CCN(c3cc(NC4CC4)nc(N)n3)CC2)cn1`, the INHIBITION stood at -55%.

For `COC(=O)N1CCCCC1C(=O)N1CCN(c2cccnc2)CC1` (centres undefined), the INHIBITION is 82.2%.

Take `CN(CCOc1ccccc1)C(=O)Nc1cccn(C)c1=O`: the INHIBITION was determined as 82.4%.

Regarding `Cc1n[nH]c(C)c1CCC(=O)NCC1CCOc2ccccc2C1` (centres undefined), the INHIBITION is given as 49.9%.

Regarding `Cc1cc(=O)c2ccccc2n1CC1CCNC1` (centres undefined), the INHIBITION stood at 12.8%.

Consider `CCc1ccc(CN(C)Cc2nc(COc3ccccc3)no2)nc1`, for which the INHIBITION is reported as 29.6%.

On to `Cc1nccn1CCCNC(=O)C1CCCCN1Cc1ccncc1` (centres undefined), for which the INHIBITION was found to be -2.07%.

As for `O=C(N1CCOCC1)[C@@]12CCO[C@@H]1CCN(Cc1ccncc1)C2`, the INHIBITION worked out at 83.2%.

In the case of `N#Cc1ccc(CNc2cccc(C(=O)N3CCOCC3)c2)cc1`, the INHIBITION is listed as 24.2%.

With `O=C(c1cncs1)N1CCc2[nH]nc(Nc3ccccc3)c2C1`, the INHIBITION amounted to 20.49%.

For the compound `NC(=O)c1nnn(-c2ccc(Cl)cc2)n1`, the INHIBITION is recorded as -27.1%.

`CCN1CCC2(CCN(c3ncccn3)CC2)C1=O`: the INHIBITION is on record as -12.2%.

As to `CCc1cccc(N2CCC(NC(=O)C3CCOCC3)CC2)c1`, the INHIBITION is listed as 21.5%.

In the case of `CCNC(c1ccc(C(C)C)cc1)c1cccnc1` (centres undefined), the INHIBITION is listed as 8.64%.

Consider `Cc1ccc(OCC2CCCN(C(=O)CCn3ccccc3=O)C2)cc1` (centres undefined), for which the INHIBITION worked out at 18.5%.

For `Cc1ccc(CN(CCCn2ccnc2)Cc2[nH]cnc2C)s1`, the INHIBITION worked out at 9.93%.

With `Cc1ccc(C(=O)N2CCN3C[C@H](Oc4cccc(F)c4)C[C@H]3C2)cn1`, the INHIBITION is on record as 0.804%.

In the case of `c1cncc(OCc2nnn3c2CN(Cc2ccsc2)CCC3)c1`, the INHIBITION was 16.6%.

Consider `Cc1occc1C(=O)N1CCCN(Cc2nccn2C)CC1`, for which the INHIBITION came out at 23.7%.

In the case of `OCCN1CCN(Cc2cc(Cl)cc3cccnc23)CC1`, the INHIBITION is 42.7%.

As for `CCCNC(=O)C1(CC2CC(c3ccccc3OC)=NO2)CCOCC1` (centres undefined), the INHIBITION amounted to 29.2%.

Take `Cc1nnsc1C(=O)NCCn1ccc(-c2ccncc2)n1`: the INHIBITION is on record as 61.5%.

For `COc1cc(CNCc2c(C)nn(CC(C)C)c2N(C)C)ccn1`, the INHIBITION was 77.1%.

As to `CCC(CC)C(=O)NCc1cnn(CC)c1`, the INHIBITION turned out to be 20.1%.

With `CS(=O)(=O)N1CCOCC2(CCN(C(=O)c3ccco3)CC2)C1`, the INHIBITION is given as 27.6%.

As for `Cn1cccc1C(=O)N[C@H]1CN(Cc2ccoc2)[C@@H]2CCCO[C@H]12`, the INHIBITION is 34.9%.

As to `O=C(c1cnnn1-c1ccccc1)N1CCCC(c2ccn[nH]2)C1` (centres undefined), the INHIBITION is 12.9%.

On to `O=C(NCCOc1ccc(Cl)cn1)Nc1ccccn1`, for which the INHIBITION is listed as -34.8%.

`CCCn1ncc(C(=O)NC2CCN(C3CCOCC3)CC2)c1C`: the INHIBITION is given as 59.3%.

With `CCCN1CCc2[nH]nc(C(=O)N3CCNC(=O)C3)c2C1`, the INHIBITION is reported as -9.42%.

`Cc1csc([C@H]2C[C@H]3CN(Cc4cc(C)on4)CC[C@@H]3O2)n1`: the INHIBITION is on record as 46.6%.

For the compound `O=C(CCc1ccsc1)Nc1ccnn1C1CCS(=O)(=O)C1` (centres undefined), the INHIBITION was 54.3%.

For `COCCn1c(-c2cccc(OC)c2)cnc1NC(=O)NC(C)C`, the INHIBITION stood at 18.4%.

With `c1nc(N2CCCC2)ncc1CN1CCCC(CN2CCCCC2)C1` (centres undefined), the INHIBITION is given as 21.1%.

As for `Cc1nnc(N2CCCC3(CN(Cc4ccc(C)s4)CCO3)C2)o1` (centres undefined), the INHIBITION came out at 1.81%.

With `CC(C)c1cc(NC(CO)CO)n2nccc2n1`, the INHIBITION was 33.2%.

Consider `O=S(=O)(Cc1ccc(F)cc1)NCc1ccco1`, for which the INHIBITION is 52.1%.

For `CCN1CC(=O)NCC12CCN(C(=O)c1ccco1)C2` (centres undefined), the INHIBITION turned out to be 1.34%.

Turning to `Cc1ccc(CNC(=O)C2=NOC3(CCCNC3)C2)cc1` (centres undefined), the INHIBITION is listed as -13.1%.

In the case of `CN1C(=O)[C@@H]2CC[C@H]1CN(S(=O)(=O)c1ccc(Cl)cc1Cl)C2`, the INHIBITION worked out at 24.3%.

`Cc1nc(CN2C[C@@H]3CN(C(=O)c4ccnnc4)C[C@@H]3C2=O)cs1`: the INHIBITION is 13.6%.

In the case of `CNc1cc(CNC(=O)c2ccncc2)nc(-c2ccncc2)n1`, the INHIBITION turned out to be 4.08%.

In the case of `CCn1c(CN(C)Cc2cnc(C)s2)nc2c(F)cccc21`, the INHIBITION is given as 37.8%.

Consider `CCn1ncc2c1C(COCC1CC1)CN(S(=O)(=O)N(C)C)C2` (centres undefined), for which the INHIBITION came to 35.1%.

Turning to `O=C(O)CC(CC(=O)NCc1ccsc1)c1cccs1` (centres undefined), the INHIBITION is recorded as -24%.

On to `Cc1nnc2n1CCN(C(=O)c1ccnc(N(C)C)c1)C2`, for which the INHIBITION was 21.6%.

As to `CC(C)SCC(=O)N1CCc2c(nc(N(C)C)nc2N(C)C)C1`, the INHIBITION was 61.1%.

In the case of `Cc1ccc(N2CCC(Nc3ccc4nnc(C)n4n3)CC2)nc1`, the INHIBITION was 58.7%.

In the case of `CN(C)CC(=O)N1CCC2(CCN(Cc3cccc(F)c3)CC2)C1`, the INHIBITION is given as 9.97%.

Regarding `Cc1cc(C2CCC2)nc(N2CCC3(CCCNC3=O)C2)n1` (centres undefined), the INHIBITION stood at 42.5%.

With `Cn1cccc1C1CCCN1Cc1noc(C(C)(C)C)n1` (centres undefined), the INHIBITION is on record as -40.5%.

Consider `CCn1cnnc1C1CCN(C(=O)c2cc3c(s2)CCOC3)CC1`, for which the INHIBITION is -9.37%.

Turning to `Cn1c2c(ccc1=O)CC(NS(C)(=O)=O)CC2` (centres undefined), the INHIBITION is listed as 45.5%.

As for `Cc1ccc(O)c(C(=O)N2CCOCC2c2c(C)nn(C)c2C)c1` (centres undefined), the INHIBITION amounted to -57.4%.

With `CCCN1CCC2(CC1)COc1ccccc1S(=O)(=O)N(CC1CC1)C2`, the INHIBITION turned out to be -17.1%.

As to `CN1CC2(CCC(C(=O)N3CCOCC3)CC2)Oc2ccccc2C1=O` (centres undefined), the INHIBITION amounted to -3.58%.

For `O=C(Nc1ccc(CCN2CCC(O)CC2)cc1)C1CCCCC1`, the INHIBITION is recorded as 29.2%.
